From PubChem BioAssay AID1159580 (chemical genetic matrix, 2015)
The campaign covered roughly 5,500 compounds. About 2,000 (36%) were called active. Roughly 18% stayed inconclusive and do not appear here. Rule as the data show it: active = normalized growth mostly below about 0.91 (no sharp cut-off); inconclusive = no clear call, values can overlap the other calls; inactive = mostly above about 0.92. The list shows a part of the results.

Assay: chemical genetic growth profiling, strain panel (AID 1159580);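 also: tested at 20 µM; growth read once vehicle control cultures reached saturation at 30 °C; 1 = growth at the plate median or of vehicle wells; lower values mean less growth of the strain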
Conditions: growth OD

Measured: normalized growth

CC1(C)S[C@@H]2[C@H](NC(=O)[C@H](N)c3ccccc3)C(=O)N2[C@H]1C(=O)O
inactive: S. cerevisiae deletion strains, locus YJR043C, strain POL32, active compounds read low 1 | S. cerevisiae deletion strains, locus YJR066W, strain TOR1, active compounds read low 0.981 | S. cerevisiae deletion strains, locus YKL009W, strain mrt4, active compounds read low 1.01 | S. cerevisiae deletion strains, locus YKL068W, active compounds read low 1 | S. cerevisiae deletion strains, locus YKL085W, strain MDH1 (second series), active compounds read low 1.01 | S. cerevisiae deletion strains, locus YKL085W, strain MDH1, active compounds read low 1.01 | S. cerevisiae deletion strains, locus YKL160W, strain elf1, active compounds read low 0.93 | S. cerevisiae deletion strains, locus YKL190W, strain CNB1, active compounds read low 1.01 | S. cerevisiae deletion strains, locus YKR001C, strain vps1, active compounds read low 0.991 | S. cerevisiae deletion strains, locus YKR026C, strain gcn3, active compounds read low 0.972 | S. cerevisiae deletion strains, locus YKR091W, strain srl3, active compounds read low 0.962 | S. cerevisiae deletion strains, locus YLL001W, strain dnm1, active compounds read low 1 | S. cerevisiae deletion strains, locus YLL026W, active compounds read low 0.966 | S. cerevisiae deletion strains, locus YLL041C, strain sdh2, active compounds read low 0.976 | S. cerevisiae deletion strains, locus YLR027C, strain aat2, active compounds read low 0.983 | S. cerevisiae deletion strains, locus YLR039C, strain RIC1, active compounds read low 0.993 | S. cerevisiae deletion strains, locus YLR058C, strain SHM2, active compounds read low 1.01 | S. cerevisiae deletion strains, locus YLR102C, strain apc9, active compounds read low 0.997 | S. cerevisiae deletion strains, locus YLR113W, strain HOG1, active compounds read low 1.04 | S. cerevisiae deletion strains, locus YLR221C, strain rsa3, active compounds read low 1.02 | S. cerevisiae deletion strains, locus YLR258W, strain gsy2, active compounds read low 0.981 | S. cerevisiae deletion strains, locus YLR262C, strain YPT6 (second series), active compounds read low 0.983 | S. cerevisiae deletion strains, locus YLR262C, strain YPT6, active compounds read low 1.08 | S. cerevisiae deletion strains, locus YLR268W, strain sec22, active compounds read low 1.01 | S. cerevisiae deletion strains, locus YLR320W, strain mms22, active compounds read low 1 | S. cerevisiae deletion strains, locus YLR330W, strain CHS5, active compounds read low 1.01 | S. cerevisiae deletion strains, locus YLR342W, strain FKS1 (second series), active compounds read low 1.01 | S. cerevisiae deletion strains, locus YLR342W, strain FKS1, active compounds read low 0.985 | S. cerevisiae deletion strains, locus YLR357W, strain rsc2, active compounds read low 0.928 | S. cerevisiae deletion strains, locus YLR370C, strain arc18, active compounds read low 0.951 | S. cerevisiae deletion strains, locus YLR371W, strain rom2, active compounds read low 1 | S. cerevisiae deletion strains, locus YLR384C, strain iki3, active compounds read low 0.97 | S. cerevisiae deletion strains, locus YLR418C, strain cdc73, active compounds read low 0.998 | S. cerevisiae deletion strains, locus YML016C, strain PPZ1, active compounds read low 1.01 | S. cerevisiae deletion strains, locus YML032C, strain rad52, active compounds read low 0.994 | S. cerevisiae deletion strains, locus YML120C, strain ndi1, active compounds read low 0.995 | S. cerevisiae deletion strains, locus YML124C, strain tub3, active compounds read low 1 | S. cerevisiae deletion strains, locus YMR058W, strain fet3, active compounds read low 0.968 | S. cerevisiae deletion strains, locus YMR078C, strain ctf18, active compounds read low 1.01 | S. cerevisiae deletion strains, locus YMR125W, strain sto1, active compounds read low 0.964 | S. cerevisiae deletion strains, locus YMR129W, active compounds read low 0.967 | S. cerevisiae deletion strains, locus YMR205C, strain PFK2, active compounds read low 0.993 | S. cerevisiae deletion strains, locus YMR223W, strain ubp8, active compounds read low 1.01 | S. cerevisiae deletion strains, locus YMR231W, strain pep5, active compounds read low 0.985 | S. cerevisiae deletion strains, locus YMR307W, strain GAS1, active compounds read low 0.926 | S. cerevisiae deletion strains, locus YNL067W, strain RPL9B, active compounds read low 1.02 | S. cerevisiae deletion strains, locus YNL071W, strain lat1, active compounds read low 0.977 | S. cerevisiae deletion strains, locus YNL128W, strain TEP1, active compounds read low 1.03 | S. cerevisiae deletion strains, locus YNL183C, strain NPR1, active compounds read low 0.975 | S. cerevisiae deletion strains, locus YNL209W, strain ssb2, active compounds read low 0.956 | S. cerevisiae deletion strains, locus YNL233W, strain BNI4, active compounds read low 1.01 | S. cerevisiae deletion strains, locus YNL248C, strain rpa49, active compounds read low 0.907 | S. cerevisiae deletion strains, locus YNL250W, strain rad50, active compounds read low 0.998 | S. cerevisiae deletion strains, locus YNL271C, strain bni1, active compounds read low 1.03 | S. cerevisiae deletion strains, locus YNL298W, strain CLA4, active compounds read low 1.01 | S. cerevisiae deletion strains, locus YNL307C, strain MCK1, active compounds read low 1 | S. cerevisiae deletion strains, locus YNL322C, strain KRE1 (second series), active compounds read low 0.97 | S. cerevisiae deletion strains, locus YNR049C, strain mso1, active compounds read low 0.946 | S. cerevisiae deletion strains, locus YNR052C, strain pop2, active compounds read low 1 | S. cerevisiae deletion strains, locus YOL006C, strain TOP1, active compounds read low 1.04 | S. cerevisiae deletion strains, locus YOL012C, strain htz1 0.815 | S. cerevisiae deletion strains, locus YOL147C, strain pex11, active compounds read low 1.01 | S. cerevisiae deletion strains, locus YOR001W, strain rrp6, active compounds read low 1 | S. cerevisiae deletion strains, locus YOR061W, strain CKA2, active compounds read low 1.02 | S. cerevisiae deletion strains, locus YOR069W, strain VPS5, active compounds read low 1.01 | S. cerevisiae deletion strains, locus YOR070C, strain gyp1, active compounds read low 0.981 | S. cerevisiae deletion strains, locus YOR080W, strain dia2, active compounds read low 0.959 | S. cerevisiae deletion strains, locus YOR083W, strain WHI5, active compounds read low 0.917 | S. cerevisiae deletion strains, locus YOR106W, strain vam3, active compounds read low 0.914 | S. cerevisiae deletion strains, locus YOR136W, strain idh2, active compounds read low 0.995 | S. cerevisiae deletion strains, locus YOR144C, strain elg1, active compounds read low 0.998 | S. cerevisiae deletion strains, locus YOR184W, strain ser1, active compounds read low 0.999 | S. cerevisiae deletion strains, locus YOR231W, strain MKK1, active compounds read low 1.02 | S. cerevisiae deletion strains, locus YOR265W, strain rbl2, active compounds read low 0.962 | S. cerevisiae deletion strains, locus YOR270C, strain vph1, active compounds read low 0.951 | S. cerevisiae deletion strains, locus YOR290C, strain snf2, active compounds read low 0.92 | S. cerevisiae deletion strains, locus YOR316C, strain cot1, active compounds read low 1 | S. cerevisiae deletion strains, locus YPL051W, strain arl3, active compounds read low 0.947 | S. cerevisiae deletion strains, locus YPL055C, strain LGE1, active compounds read low 1.02 | S. cerevisiae deletion strains, locus YPL078C, strain atp4, active compounds read low 0.953 | S. cerevisiae deletion strains, locus YPL106C, strain sse1, active compounds read low 0.976 | S. cerevisiae deletion strains, locus YPL240C, strain hsp82, active compounds read low 0.974 | S. cerevisiae deletion strains, locus YPL256C, strain CLN2, active compounds read low 1.05 | S. cerevisiae deletion strains, locus YPR119W, strain clb2, active compounds read low 1.01 | S. cerevisiae deletion strains, locus YPR141C, strain kar3, active compounds read low 1 | S. cerevisiae deletion strains, locus YPR163C, strain tif3, active compounds read low 0.999 | S. cerevisiae deletion strains, locus YPR167C, strain met16, active compounds read low 1.02 | S. cerevisiae deletion strains, strain wtn01, active compounds read low 1.01 | S. cerevisiae strains, strain wild type, active compounds read low 1.02
